Assay results published in PubChem BioAssay (NCATS).
Results filed as inconclusive are left out. A call without a number means that no potency is given here. Activity calls are given as the source filed them. Calls come from the whole dose curve; as a rule, active = well fitted cell-killing curve with a large enough effect; inconclusive = small, poorly fitted or top-dose-only effect, or effect the other way; inactive = flat fitted curve, though single readings scatter.

Test system: HeLa
Assay: Primary qHTS to identify gynecologic anti-cancer compounds using libraries of approved drugs and bioactive compounds (AID 1345084); note: nearly all actives have a fitted effect of over 55% in size
Details: Gynecologic cancer cell panel viability, ATPlite luminescence, 48 h; series mostly up to 57.5 µM
Method in brief: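 ATP-based viability (ATPlite), 1,000 cells/well, 16 h pre-incubation, 48 h compound at 37 C, 5% CO2, 15 min RT before read.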

Structure (SMILES)	Potency
CC(=O)C12OC(C)(C)OC1CC1C3CCC4=CC(=O)C=CC4(C)C3(F)C(O)CC12C (configuration not stated)	inactive
COC(=O)C1=CO[C@@H](O[C@@H]2O[C@H](CO[C@@H]3O[C@H](COC(=O)/C=C/c4cc(OC)c(O)c(OC)c4)[C@@H](O)[C@H](O)[C@H]3O)[C@@H](O)[C@H](O)[C@H]2O)[C@@H]2C(CO)=CC[C@H]12	inactive
CC1=C2C3OC(=O)C(C)C3(O)CCC2(C)CCC1O (configuration not stated)	inactive
COc1ccccc1Oc1ccc(N(Cc2cccnc2)S(=O)(=O)CC(F)(F)F)cc1	inactive
O=C(/C=C/c1ccc(O)cc1)N[C@@H](Cc1ccc(O)cc1)C(=O)O	inactive
CC1=C(C)C(=O)OC(C(C)C2CCC3C4C5OC5C5(O)CC(OC6OC(CO)C(OC7OC(C)C(O)C(O)C7O)C(O)C6O)CC(O)C5(C)C4CCC23C)C1 (configuration not stated)	inactive
C=C[C@H]1CN2CC[C@H]1C[C@@H]2C(O)c1ccnc2ccc(OC)cc12 (some centres not stated)	inactive
C=C[C@H]1C(O[C@@H]2O[C@H](CO)[C@@H](O)[C@H](O)[C@H]2O)OC=C2C(=O)N3CCc4c([nH]c5ccccc45)C3CC21 (some centres not stated)	inactive
O=C(O)/C=C/c1ccc(O)c(O[C@@H]2O[C@H](CO)[C@@H](O)[C@H](O)[C@H]2O)c1	inactive
C=C(C(=O)O)C1CC(O)C2(C)CCCC(=C)C2C1 (configuration not stated)	inactive
CC1CCC2(C(=O)O)CCC3(C)C(=CCC4C5(C)CCC(OC(=O)/C=C/c6ccccc6)C(C)(C)C5CCC43C)C2C1C (configuration not stated)	inactive
C=C[C@H]1[C@H](O[C@@H]2O[C@H](CO)[C@@H](O)[C@H](O)[C@H]2O)OC=C(C(=O)OC)[C@H]1CC(=O)O	inactive
